According to paper PMC3218832:

What was measured:
Assay in all cases: protein binding microarray; high values mean tight binding
Conditions in all cases: dsDNA, one strand shown
RELARELA (p65 homodimer) = RELARELA (p65 homodimer) (Homo sapiens, UniProt Q04206 1-307)
p50p50 homodimer = p50p50 homodimer (Homo sapiens, UniProt P19838 7-356)
p52p52 homodimer = target: T1, p52p52 homodimer (Homo sapiens, UniProt Q00653 4-332)
T1 sequence: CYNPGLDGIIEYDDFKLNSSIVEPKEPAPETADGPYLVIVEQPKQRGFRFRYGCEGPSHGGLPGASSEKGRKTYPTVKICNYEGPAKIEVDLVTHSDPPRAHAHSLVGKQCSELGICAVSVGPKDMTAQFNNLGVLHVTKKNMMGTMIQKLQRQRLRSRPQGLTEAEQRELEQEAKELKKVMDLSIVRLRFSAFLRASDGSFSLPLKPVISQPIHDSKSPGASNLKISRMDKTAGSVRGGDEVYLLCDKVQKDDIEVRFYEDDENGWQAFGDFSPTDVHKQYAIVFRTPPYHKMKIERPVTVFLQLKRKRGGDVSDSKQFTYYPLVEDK

[1] = target: RELA (p65) subunit of heterodimer;p50 subunit (Homo sapiens;Homo sapiens, UniProt Q04206;P19838 1-307;7-356)
Chain of RELA (p65) subunit of heterodimer;p50 subunit (Q04206 1-307, chain 1 of 2): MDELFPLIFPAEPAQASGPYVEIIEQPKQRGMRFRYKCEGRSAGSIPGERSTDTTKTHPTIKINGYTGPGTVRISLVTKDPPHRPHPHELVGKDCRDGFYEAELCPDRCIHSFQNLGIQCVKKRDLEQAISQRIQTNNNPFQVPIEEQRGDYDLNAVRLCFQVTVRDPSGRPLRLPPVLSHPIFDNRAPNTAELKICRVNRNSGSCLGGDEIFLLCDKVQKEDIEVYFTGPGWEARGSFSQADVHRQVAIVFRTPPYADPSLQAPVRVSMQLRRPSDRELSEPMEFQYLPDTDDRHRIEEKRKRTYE
Chain of RELA (p65) subunit of heterodimer;p50 subunit (P19838 7-356, chain 2 of 2): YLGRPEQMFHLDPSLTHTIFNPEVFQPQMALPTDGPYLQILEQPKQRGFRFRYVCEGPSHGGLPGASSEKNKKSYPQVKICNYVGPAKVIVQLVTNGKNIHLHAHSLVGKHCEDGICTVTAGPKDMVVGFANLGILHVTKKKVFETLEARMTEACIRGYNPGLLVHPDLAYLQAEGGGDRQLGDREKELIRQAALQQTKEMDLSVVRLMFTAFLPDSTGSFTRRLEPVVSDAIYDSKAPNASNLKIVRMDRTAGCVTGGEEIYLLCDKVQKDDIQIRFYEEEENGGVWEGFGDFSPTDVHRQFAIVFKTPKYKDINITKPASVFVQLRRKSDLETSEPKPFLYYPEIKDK

[2] = target: RELA (p65) subunit of heterodimer;p52 subunit (Homo sapiens;Homo sapiens, UniProt Q04206;Q00653 1-307;4-332)
RELB subunit;p50 subunit = RELB subunit;p50 subunit (Homo sapiens;Homo sapiens, UniProt Q01201;P19838 120-401;7-356)
RELB subunit;p52 subunit = target: T2, RELB subunit;p52 subunit (Homo sapiens;Homo sapiens, UniProt Q01201;Q00653 120-401;4-332)
T2 sequence 1: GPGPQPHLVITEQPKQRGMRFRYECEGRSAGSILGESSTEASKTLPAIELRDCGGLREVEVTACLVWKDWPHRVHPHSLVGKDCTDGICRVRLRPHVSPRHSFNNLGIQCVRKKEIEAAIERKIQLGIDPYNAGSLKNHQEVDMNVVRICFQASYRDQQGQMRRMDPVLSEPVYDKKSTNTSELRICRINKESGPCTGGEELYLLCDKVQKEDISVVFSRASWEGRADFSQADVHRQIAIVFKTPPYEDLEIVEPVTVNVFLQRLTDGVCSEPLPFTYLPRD
T2 sequence 2: T1 sequence

[3] = target: C-Rel subunit;p50 subunit (Homo sapiens;Homo sapiens, UniProt Q04864;P19838 1-285;7-356)
[4] = target: T3, C-Rel subunit;p52 subunit (Homo sapiens;Homo sapiens, UniProt Q04864;Q00653 1-285;4-332)
T3 sequence 1: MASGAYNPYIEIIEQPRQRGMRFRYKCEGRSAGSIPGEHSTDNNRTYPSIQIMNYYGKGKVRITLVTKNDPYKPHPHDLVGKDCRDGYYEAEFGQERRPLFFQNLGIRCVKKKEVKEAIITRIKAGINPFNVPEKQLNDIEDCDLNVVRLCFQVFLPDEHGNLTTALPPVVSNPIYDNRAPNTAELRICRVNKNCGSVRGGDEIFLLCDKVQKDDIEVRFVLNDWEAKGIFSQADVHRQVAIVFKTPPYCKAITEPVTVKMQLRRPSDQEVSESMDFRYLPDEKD
T3 sequence 2: T1 sequence

Chain of p50p50 homodimer (P19838 7-356): as the sequence (P19838 7-356, chain 2 of 2) above
Chain of RELARELA (p65 homodimer) (Q04206 1-307): as the sequence (Q04206 1-307, chain 1 of 2) above

| Sequence | binding signal (RELARELA (p65 homodimer)) [z-score] | binding signal (p50p50 homodimer) [z-score] | binding signal (p52p52 homodimer) [z-score] | binding signal [1] [z-score] | binding signal [2] [z-score] | binding signal (RELB subunit;p50 subunit) [z-score] | binding signal (RELB subunit;p52 subunit) [z-score] | binding signal [3] [z-score] | binding signal [4] [z-score] |
| --- | --- | --- | --- | --- | --- | --- | --- | --- | --- |
| GGGAAAGCCCC | 3.52 | 1.48 | 3.39 | 3.02 | 3.27 | 3.3 | 2.95 | 2.45 | 3.53 |
| CAATTTATCCT | -0.0381 | -0.676 | -0.566 | -0.744 | -0.71 | -0.801 | -0.64 | -1.1 | -0.673 |
| CAAGGGGTCCT | -0.5 | -0.988 | -0.106 | -1.06 | -0.546 | -0.595 | -0.354 | -0.859 | -0.486 |
| CAGGTCGCCCC | -0.367 | -0.385 | -0.232 | -0.268 | -0.328 | -0.18 | -0.126 | 0.016 | -0.13 |
| CAGTGCATCCT | -0.475 | -2.12 | -0.705 | -0.986 | -0.986 | -1.19 | -1.04 | -1.59 | -0.988 |
| CGATGTGTCCC | 0.341 | -0.155 | 0.228 | 0.0812 | 0.0701 | -0.0289 | 0.0454 | 0.132 | 0.074 |
| CGGAATTTCCT | 3.7 | -0.012 | -0.109 | 1.2 | 0.553 | -0.413 | -0.0415 | 0.843 | 0.719 |
| AAATAATTCCT | 0.497 | -0.505 | -0.44 | -0.41 | -0.399 | -0.654 | -0.671 | 0.179 | -0.124 |
